Results taken from PubChem BioAssay AID602310 (National Center for Advancing Translational Sciences (NCATS), 2012).
The whole screen tested about 410,000 compounds, of which about 310 (0.076%) were called active. Not shown: some 2% with an inconclusive outcome. This excerpt belongs to a sample that is enriched for actives. A number with no mark means an inactive call. The call rests on the fitted dose curve; in most records, active means well fitted curve in the direction sought with a large enough effect; inconclusive means small, poorly fitted or top-dose-only effect; inactive means flat fitted curve, though single readings scatter.

What follows are compounds tested against DNA dC->dU-editing enzyme APOBEC-3G (Homo sapiens) (UniProt Q9HC16) (assay: qHTS for Inhibitors of Vif-A3G Interactions: qHTS). Details: HeLa A3G-eYFP + Vif (tagged APOBEC3G with the HIV-1 protein that degrades it), YFP fluorescence, overnight; series mostly up to 46.1 µM; activity, negative = active: at the top concentration.
Sequence of DNA dC->dU-editing enzyme APOBEC-3G (Homo sapiens) (Q9HC16 whole entry, looked up): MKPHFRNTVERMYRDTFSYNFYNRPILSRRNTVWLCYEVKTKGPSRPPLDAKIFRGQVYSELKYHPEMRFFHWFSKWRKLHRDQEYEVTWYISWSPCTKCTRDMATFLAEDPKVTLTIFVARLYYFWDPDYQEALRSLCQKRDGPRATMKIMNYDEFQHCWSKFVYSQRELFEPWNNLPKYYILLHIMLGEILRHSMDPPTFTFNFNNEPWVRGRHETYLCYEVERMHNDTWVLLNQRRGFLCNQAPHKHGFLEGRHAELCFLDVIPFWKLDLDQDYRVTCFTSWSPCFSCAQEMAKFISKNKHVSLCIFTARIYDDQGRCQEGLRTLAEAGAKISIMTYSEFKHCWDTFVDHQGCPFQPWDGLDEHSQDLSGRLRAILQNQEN
Text: The recent discovery and characterization of host restriction factors, which provide a potent defense to invading retroviruses, has provided new targets for antiviral drug development. APOBEC3G (A3G) and APOBEC3F (A3F) are potent cytidine deaminases that block HIV-1 replication; HIV-1 expresses the Vif protein, which counteracts A3G and A3F by binding to them and inducing their proteasomal degradation. The Vif-A3G and Vif-A3F interactions provide two potential targets for development of small molecules which can interfere with the ability of Vif to degrade A3G or A3F. […] To identify inhibitors that can interfere with Vif mediated degradation of A3G and A3F, we have developed Hela cell lines that stably express A3G or A3F tagged with eYFP at the C-terminal end (A3G-eYFP or A3F-eYFP, respectively) and Vif. In the absence of an inhibitor, Vif induces degradation of A3G-eYFP and A3F-eYFP, and the cells are not fluorescent. In the presence of an inhibitor, it is expected that Vif will be unable to degrade A3G-eYFP and/or A3F-eYFP, resulting in an increase in yellow fluorescence. In this assays Vif A3G was screened against the Molecular Library Small Molecule Repository (MLSMR). NIH Chemical Genomics Center [NCGC] NIH Molecular Libraries Probe Centers Network [MLPCN] MLPCN Grant: MH093245 Assay Submitter (PI): Vinay Pathak, National Cancer Institute
5 uL of 700 cells/well of A3G-YFP cells are dispensed into black, clear bottom plates. The plates are incubated overnight at 37 deg C. 23 nL of compounds are added by pintool. The plates are incubated overnight at 37 deg C and then read on the TTP Acumen (Ex 488/ Em 500-530).
Further: nearly all actives have a fitted effect of over 60% in size.
On the % scale 0 is the no-effect control and ±100 the full control effect; potency means the concentration at half of the fitted maximal effect.
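Wherever activity, negative = active is given: hits raise eYFP signal because A3G escapes Vif-driven loss.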

Row | SMILES | activity, negative = active [%] | Potency
1 | CN(C)c1ccc(/C=c2\[nH]c(=O)/c(=C/c3ccc(N(C)C)cc3)[nH]c2=O)cc1 | -0.485 | 
2 | COc1ccc(/C=C/c2ccnc3ccccc23)cc1OC | -9.81 | 
3 | COc1cc(NC(=O)CN2CCN(S(=O)(=O)c3ccc(Br)cc3)CC2)cc(OC)c1 | 6.1 | 
4 | O=C(Nc1cc(C(F)(F)F)ccc1Cl)c1cc2nc(-c3ccc4c(c3)OCO4)cc(C(F)(F)F)n2n1 | 0.316 | 
5 | O=S(=O)(c1cccc(C(F)(F)F)c1)N1CCN(c2nc(-c3cccs3)nc3ccccc23)CC1 | 0.472 | 
6 | Cc1ccc(S(=O)(=O)c2nc(-c3ccco3)oc2SCC(=O)Nc2ccc(F)cc2)cc1 | -4.15 | 
7 | CCCn1ccc2c(OCC(=O)NCc3ccc(F)cc3)cccc2c1=O | -0.319 | 
8 | O=C(O)c1c(Br)c(Br)c(Br)c(Br)c1C1c2ccc(O)cc2Oc2cc(O)ccc21 | 3.84 | 
9 | Cc1nn(CC(=O)N2CCN(c3cccc(C(F)(F)F)c3)CC2)c(=O)c2cc3sccc3n12 | 1.37 | 
10 | C=C1C=C(C(F)F)n2ncc(C(=O)NCCc3ccccc3OC)c2N1 | 1.18 | 
11 | CC(C)(C)NC(=O)CSc1nc(-c2ccc(F)cc2)cc(C(F)(F)F)n1 | 1.1 | 
12 | CCc1nn(CC(=O)Nc2cccc(C)c2C)c(=O)c2cc3sccc3n12 | 2.56 | 
13 | C=COC(=O)N1CCN(/[N+]([O-])=N/Oc2ccc([N+](=O)[O-])cc2[N+](=O)[O-])CC1 | -11.3 | 
14 | CCCN1C(=O)C(O)(CC(=O)c2ccc(CC)cc2)c2cc(Br)ccc21 (stereo not given) | 4.05 | 
15 | N#CC1=C(N)Oc2c(sc3ccccc23)C1c1ccco1 (stereo not given) |  | 11.2 µM (active)
16 | Cc1csc(NCC(=O)c2c[nH]c3ccccc23)n1 | -3.43 | 
17 | CC(NC(=O)c1cc2c(=O)n3ccccc3nc2n(C(C)C)c1=N)c1ccccc1 (stereo not given) | 2.26 | 
18 | CCCCOc1ccc(C(=O)N2CC(=O)Nc3ccc(Br)cc3C2c2ccc(F)cc2)cc1 (stereo not given) | -0.538 | 
19 | CCOC(=O)c1ccc(NC(=O)c2c(NCc3cccs3)sc3c2CCCC3)cc1 | 5.26 | 
20 | CCOc1ccccc1NC(=O)CN1CCN(S(=O)(=O)c2ccc(Br)cc2)CC1 | 1.45 | 
21 | O=C1COc2ccc(-c3csc(-c4ccc(Cl)cc4)n3)cc2N1 | -0.481 | 
22 | COc1ccc(OC)c(NC(=O)CSc2nc3ccccc3nc2N2CCCCC2)c1 | -8.14 | 
23 | COC(=O)c1ccccc1NC(=O)c1cnn(-c2ccc(F)cc2)c1-n1cccc1 | -4.09 | 
24 | CN(C)c1cccc2ccccc12 | 3.02 | 
25 | O=C(Nc1ccccc1F)C(c1ccccc1)N1Cc2ccccc2C1=O (stereo not given) | -0.9 | 

Row | SMILES | activity, negative = active [%] | Potency
26 | CCOC(=O)c1ccc(NC(=O)C2CC(=O)NC(=Nc3ccc(C)c(C)c3)S2)cc1 (stereo not given) | 1.17 | 
27 | Cc1[nH]c2ccccc2c1C(=O)C(=O)N(C)c1ccccc1 | 0.569 | 
28 | CCOC(=O)N1CCC(NC(=O)c2cnn(-c3cccc(C)c3)c2C2CCN(C(=O)OC(C)(C)C)CC2)CC1 | 1.48 | 
29 | CN(C)c1ccc(/C=C/c2c3ccccc3nc3ccccc23)cc1 | -16.4 | 
30 | CC(=O)c1ccc[n+](C(C)CCC(C)[n+]2cccc(C(C)=O)c2)c1 (stereo not given) | 4.94 | 
31 | CCn1c(CNC(=O)C23CC4CC(CC(C4)C2)C3)nnc1SCC(=O)Nc1ccc(OC)cc1 |  | 10 µM (active)
32 | Cc1ccc2nc(/C(C#N)=C/c3ccccc3F)[nH]c2c1 | -5.05 | 
33 | Cc1cccc(-c2nnc(SC(C)C(=O)Nc3ccccc3)n2C)c1 (stereo not given) | -0.805 | 
34 | CCc1ccc(S(=O)(=O)n2ccnc2)cc1 | 0.941 | 
35 | CCc1cccc(CC)c1NC(=O)Cn1c(=O)c(-c2cc(C)ccc2NC(C)=O)nc2ccccc21 | 2.05 | 
36 | COc1cccc(/C=N/NC(=O)c2[nH]nc3c2CCc2ccccc2-3)c1O |  | 8.91 µM (active)
37 | COc1ccc(CCN2C(=O)N(c3cccc(OC)c3)C(=O)C2CC(=O)Nc2ccccc2)cc1 (stereo not given) | 3.95 | 
38 | COc1cc2c(=O)c(S(=O)(=O)c3ccc(C(C)C)cc3)cn(Cc3ccccc3C)c2cc1OC | -1.18 | 
39 | Cc1cccc(CN2Cc3cccc4c3[C@H](C=CC4)CC2=S)c1 | 3.11 | 
40 | CN(C)c1ccc(/C=C2\C=Cc3ccccc32)cc1Br | -3.17 | 
41 | CCS(=O)(=O)N1CCc2cc(C(=O)NCc3ccc(C)cc3)ccc21 | 1.84 | 
42 | OC(Cc1ccc2ccccc2n1)c1ccc(Cl)c(Cl)c1 (stereo not given) | -0.459 | 
43 | CC(C)c1ccc(NC(=O)Cn2c3ncccc3c(=O)n2-c2ccccc2)cc1 | 1.84 | 
44 | NC(=O)Nc1ccc(/C=C/c2ccnc3ccccc23)cc1 | -8.22 | 
45 | O=C(Nc1ccc(Cl)cc1)c1cnn2c1NC(=C1CC1)C=C2C(F)F | -0.955 | 
46 | COc1ccccc1/C=C/c1nc(C#N)c(NC(C)c2ccccc2)o1 (stereo not given) | 0.452 | 
47 | Cc1ccc(Cl)cc1N1CCN(S(=O)(=O)c2cc3[nH]c(=O)c(=O)[nH]c3cc2C)CC1 | 0.0103 | 
48 | CCOc1ccc(S(=O)(=O)c2cn(Cc3ccccc3)c3ccc(OCC)cc3c2=O)cc1 | -5.11 | 
49 | Cc1ccccc1NC(=O)Cn1c(=O)n(Cc2ccco2)c(=O)c2ccc(C(=O)NC3CCCC3)cc21 | -3.97 | 
50 | COC(=O)c1ccc(OC)c(Cn2c(=O)n(Cc3ccccc3)c(=O)c3c2c2cc(OC)ccc2n3C)c1 | -5.74 | 

Row | SMILES | activity, negative = active [%] | Potency
51 | COc1ccc(/C=C/c2ccccn2)cc1OC | 0.196 | 
52 | SCc1nc2ccc(Cl)cc2[nH]1 | -15.9 | 
53 | O=C1CCC[C@@H]2C[C@@]3(C[C@@H]4CCN1[C@H]24)Nc1ccccc1NC3=NCc1ccccc1 | -3.5 | 
54 | C[N+]1(CC(=O)c2cccs2)CCOCC1 | 1.57 | 
55 | O=C1O/C(=C\c2ccc(O)cc2)C(O)=C1c1ccc(O)cc1 | 0.495 | 
56 | CCc1nnc(SCc2c(F)cccc2Cl)c2cc3sccc3n12 | -1.5 | 
57 | C=CCOc1cccc(C2NC(=O)c3ccccc3O2)c1 (stereo not given) | -7.4 | 
58 | CCCCN1C(=O)c2[nH]nc(-c3ccccc3O)c2C1c1cccc(OCc2ccccc2)c1 (stereo not given) | -29.4 | 
59 | O=C(Nc1ccc([N+](=O)[O-])cc1)c1cnn2c1NC(=C1CC1)C=C2C(F)F | 0.78 | 
60 | CCOc1n[nH]c(-c2ccccc2)n1 | 3.57 | 
61 | CCN(CC)/[N+]([O-])=N/OCOC(=O)Cc1c(C)n(C(=O)c2ccc(Cl)cc2)c2ccc(OC)cc12 | -2.29 | 
62 | CN(C(=N)N)c1ccc(/C=C2\C=Cc3ccccc32)cc1 | 0.609 | 
63 | Cc1ncc(CO)c(/C=N/NC(=O)c2cccc(S(=O)(=O)N3CCCC3)c2)c1O | -0.256 | 
64 | CCN(CC)N=Nc1cccc(NC(C)=O)c1 | 6.85 | 
65 | COc1cccc(NC(=O)Nc2ccc3c(c2)N(C)C(=O)c2ccccc2S3)c1 | -13 | 
66 | O=C(c1cnn2c1NC(=C1CC1)C=C2C(F)F)N1CCc2ccccc2C1 | 2.57 | 
67 | Cc1c(-c2nsc(NC(=O)c3cccc(Cl)c3)n2)nnn1-c1ccccc1C(F)(F)F | 4.58 | 
68 | C/C=C/NNC(=O)Cc1ccc(OC)cc1 | -19.1 | 
69 | Cc1ccc(CSc2oc(-c3cccs3)nc2S(=O)(=O)c2ccc(C)cc2)cc1 | -5.68 | 
70 | CSc1n[nH]c(-c2ccco2)n1 | -3.31 | 
71 | CCCCN(CC)CCCNC(=O)Cn1ncc2c([nH]c3ccc(C)cc32)c1=O | 1.92 | 
72 | Cc1cc(C)c2oc(C(=O)Nc3c(C(=O)Nc4ccccc4)oc4ccccc34)cc(=O)c2c1 | 3.43 | 
73 | Cc1ccccc1NC(=O)COc1cccc2c1CCNC2=O | -0.461 | 
74 | Cc1ccccc1NC(=O)c1c(NC(=O)c2ccccc2F)sc2c1CCC(C)C2 (stereo not given) | 2.58 | 
75 | Brc1cccc[n+]1Cc1cccc(C[n+]2ccccc2Br)c1 | -5.54 | 

Row | SMILES | activity, negative = active [%] | Potency
76 | CN(C)c1ccc(C=Nc2ccc(/C=C/c3ccnc4ccccc34)cc2)cc1 | -29.8 | 
77 | COc1ccc(CNC(=O)c2ccc3c(c2)nc2n3CCOC2)c(OC)c1 | 2.94 | 
78 | CCCCC(CCCC)c1ccc(C=Nc2ccc(/C=C/c3ccnc4ccccc34)cc2)cc1 | -7.47 | 
79 | O=C(COC(=O)c1ccccc1OCCOc1ccccc1)Nc1cccc(Br)c1 | 0.386 | 
80 | CCOc1ccc(N(CC)S(=O)(=O)N2CCCC(C(=O)NCc3ccc(Cl)cc3)C2)cc1 (stereo not given) | 3.88 | 
81 | CC(C)(C)OC(=O)N(Cc1ccco1)S(=O)(=O)c1ccccc1Br | -2.34 | 
82 | COc1cc(C)ccc1OCCSc1nc2ccc(NC(=O)c3ccc(C)cc3)cc2s1 | -1.22 | 
83 | Cc1ccc(C=O)cc1Cl | 0.329 | 
84 | ClC/C=C/C[n+]1ccccc1Cl | 3.06 | 
85 | CO[C@H]1O[C@@H]2O[C@@]3(C)CC[C@@H]4[C@@H](C)CC[C@@H]([C@H]1C)[C@@]24OO3 | -4.35 | 
86 | CCn1c(=O)c(=O)n(CC)c2cc(N3CCCCC3)c(NC(=O)c3cccc(F)c3)cc21 | 0.845 | 
87 | Cc1oc2c(c1C(=O)Nc1ccc(F)c(F)c1)C1=NCCN1C=N2 | 2.52 | 
88 | COC(=O)c1cc(NC(=O)CCS(=O)(=O)c2cc(Br)cc3c2N(C(=O)C2CC2)CC3)cc(C(=O)OC)c1 | 1.17 | 
89 | CN1CCN(/[N+]([O-])=N/Oc2ccc([N+](=O)[O-])cc2[N+](=O)[O-])CC1 | -2.57 | 
90 | CCCCn1c(CNC(=O)C23CC4CC(CC(C4)C2)C3)nnc1SCC(=O)Nc1ccc(C)cc1 | -0.393 | 
91 | Cc1ccc(C(=O)COC(=O)C(Cc2c[nH]c3ccccc23)NC(=O)c2ccc(Br)cc2)cc1 (stereo not given) | 2.11 | 
92 | O=C1CN(C(=O)Nc2ccccc2C(F)(F)F)C(c2ccccc2)c2c(sc3c2CCCC3)N1 (stereo not given) | -1.24 | 
93 | COc1ccc(-c2nc(=N)sn2-c2ccccc2)cc1 | -12.4 | 
94 | CCCCNC(=O)Cn1c(SCc2cccc(Cl)c2)nc2ccncc21 | 0.68 | 
95 | CN(C)CCCn1c(SCCN2C(=O)c3ccccc3C2=O)nc2ccccc2c1=O | 0.0321 | 
96 | CN(CCC#N)c1ccc(C=O)cc1 | 2.45 | 
97 | Cc1c(Cl)cccc1NC(=O)CCS(=O)(=O)c1ccc2c(c1)oc(=O)n2C | 1.33 | 
98 | Cc1cccc(N2CCN(S(=O)(=O)c3ccc4[nH]c5c(c4c3)CCCCC5)CC2)c1C | -0.718 | 
99 | O=[N+]([O-])c1ccc(/C=C/c2ccc3cccnc3c2)cc1 | -2.68 | 
100 | COc1ccc(-c2nc3c(c(SCC(=O)Nc4ccc(C(=O)O)cc4)n2)Cc2ccccc2O3)cc1 | 3.8 | 
